Source: PubChem (several laboratories)
tim10-1 inh: growth inhibitors of tim10-1 mutant yeast, primary screen, luminescence, uHTS | S. cerevisiae tim10-1 ts strain growth, BacTiter-Glo, 24 h | inhibition, % at 20 µM | 330,000 compounds, 2.2% hits | AID 463190, 2010;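 active = inhibition of at least 40%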;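 note: mutant grown at 25 °C; 0% = DMSO wells with yeast and 100% = wells holding no yeast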
tim23-1 inh: growth inhibitors of tim23-1 mutant yeast, primary screen, luminescence, uHTS; S. cerevisiae tim23-1 growth, BacTiter-Glo luminescence, 24 h; inhibition, % at 20 µM; 330,000 compounds, 1.3% hits; AID 463212, 2010;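 active = growth inhibition of the mutant yeast at or above 50%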;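 note: temperature-sensitive mutant grown at 25 °C; plate controls were DMSO-treated mutant yeast for no effect and medium wells lacking yeast for full effect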
PfHsp90 yeast 2: growth inhibition of PfHsp90-expressing yeast, primary screen, antimalarial PfHsp90 inhibitor project, S. cerevisiae, BacTiter-Glo luminescence, single point, set 2 | BacTiter-Glo ATP, 48 h; yeast lacking PDR1 and PDR3 efflux regulators | inhibition, % at 9.4 µM | 310,000 compounds, 0.32% hits;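 active = every replicate shows inhibition above about 80%, whatever the replicate mean, limit read from the data; inconclusive = mean inhibition reaches the set limit but some replicate falls short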;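 note: 0% = DMSO neutral controls and 100% = 20 µM radicicol positive controls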
TIM10 inh: growth inhibitors of isogenic TIM10 control yeast, primary screen, counter-screen for tim10-1 yeast inhibitor project, luminescence, uHTS | S. cerevisiae TIM10 strain growth, BacTiter-Glo luminescence, 24 h | inhibition, % at 10 µM | 330,000 compounds, 1.4% hits;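 active = inhibition of 40% or more at the single tested concentration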;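 note: wild-type TIM10 isogenic control strain grown at permissive 25 °C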
NALP3 yeast inh: NALP3 inflammasome inhibitors in reconstituted yeast, primary screen, luminescence, uHTS; AID 2825, 2010; inhibition, % at 10 µM; 330,000 compounds, 0.39% hits; Yeast reconstituted NLRP3/ASC/caspase-1, beta-gal luminescence, 24 h;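 active = inhibition of 50% or more; inactive = inhibition below 50%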;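 note: plate controls were induced DMSO wells for no effect and uninduced yeast grown without galactose for full effect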
SKKanGAS inh: S. pyogenes SKKanGAS growth inhibitors in kanamycin, primary screen, streptokinase expression inhibitor project, SKKanGAS strain, BacTiter-Glo luminescence. 6 h. inhibition, % at 7.5 µM. 300,000 compounds, 1.3% hits. AID 1662, 2009;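 active = mean replicate score, as percent of positive control median, at least 50; inconclusive = mean below 50 but one replicate at or above 50; inactive = mean and every replicate below 50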;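 note: strain carries kanamycin resistance gene driven by streptokinase promoter and grows in 40 µg/ml kanamycin; loss of luminescence reflects streptokinase promoter inhibition or plain growth inhibition; 0% = median of DMSO wells and 100% = positive control at its reference dose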
The depositor's hits bear a star; i = inactive; u = inconclusive; x = not tested or not shown. Compounds with a hit are over-represented: about 4.6% of the library has one in this group of screens.

SMILES	tim10-1 inh	tim23-1 inh	PfHsp90 yeast 2	TIM10 inh	NALP3 yeast inh	SKKanGAS inh
Cc1ccc(S(=O)(=O)N2CCN(c3ccccc3)CC2)cc1C(N)=O	-10	-9	-5	3	0	-7
Cc1cc(C(=O)NCCC(c2ccccc2)c2ccccc2)c(C)o1	25	-1	13	31	23	44
CCn1c(-c2cc(-c3cc(C)ccc3C)nc3ccccc23)n[nH]c1=S	13	26	10	1	0	23
NS(=O)(=O)OCC(Cc1ccccc1)N1C(=O)c2ccccc2C1=O (centres undefined)	-11	5	-7	9	11	-7
O=C(Oc1ccc(NC2=C(Cl)C(=O)c3ccccc3C2=O)cc1)c1ccc([N+](=O)[O-])cc1	x	x	10	x	x	54*
N#Cc1c(-c2c(Cl)cccc2Cl)noc1/C=C/Nc1ccc(C(=O)O)cc1	16	12	11	11	-9	59*
COc1cccc(CNCC(O)(c2ccc(Cl)cc2)c2ccc(Cl)cc2)c1	32	22	10	22	24	84*
Cc1ccc(-c2nn(-c3ccccc3)cc2/C=C2\SC(=S)N(CC(=O)O)C2=O)cc1	34	16	32	15	13	55*
COc1ccc(C(=O)OCCOc2cccc(Cl)c2)cc1S(=O)(=O)N1CCOCC1	1	-4	14	-11	10	-1
CCOc1ccc2c(ccc(/C=C/c3cc(C)c4cccnc4c3O)[n+]2C)c1	x	x	115*	x	x	x
O=C(Nc1nnc(C2=COCCO2)o1)c1cccc(Br)c1	25	4	-4	7	11	100*
CCCC(=O)NC(c1cccs1)c1cc([N+](=O)[O-])c2cccnc2c1O (centres undefined)	x	x	67	x	x	86*
Cc1ccc(-n2c(Cl)c(Cl)nc(Cl)c2=O)cc1	x	x	105*	x	x	x
COc1ccc(-c2csc(/C(C#N)=C\c3ccc(O)c([N+](=O)[O-])c3)n2)cc1OC	7	1	-8	12	31	95*
COc1cccc2sc(Nc3nnc(-c4cccs4)o3)nc12	10	7	x	11	10	92*
Cc1c(C(=O)Nc2nnc(C3CC3)s2)oc2ccccc12	10	12	10	-4	10	x
CCn1c2ccccc2c2nc3cc(OC)c(OC)cc3nc21	30	42	x	30	29	-8
Brc1ccc(-c2ccc(/C=N/Nc3nc4ccccc4[nH]3)o2)cc1	16	-5	20	-27	9	89*
COc1cc(C(=O)OCC(=O)Nc2nnc(-c3ccccc3)o2)cc(OC)c1OC	-9	-2	x	-9	14	31
Clc1ccc(-c2ccc(CNCc3ccccn3)o2)cc1	19	-1	-61	-1	18	57*
O=C(Nc1nnc(Cc2ccccc2)s1)c1ccccc1	13	12	11	-6	38	2
Cc1c(CCC(=O)O)c(=O)oc2c(C)c(OCc3cc4c(cc3Cl)OCO4)ccc12	13	10	1	12	3	67*
Cc1cc(O)c(C(=O)/C=C/c2ccccc2)c(=O)o1	30	42	29	13	6	18
CCN=C(NS(=O)(=O)c1ccc(Br)cc1)c1ccc(Cl)cc1	1	13	-15	6	6	0
Cc1cc(N2CCN(C(=O)c3ccco3)CC2)n2ncc(-c3ccccc3)c2n1	19	38	124*	-11	25	22
SMILES	tim10-1 inh	tim23-1 inh	PfHsp90 yeast 2	TIM10 inh	NALP3 yeast inh	SKKanGAS inh
O=C1NCCN(C(=O)CCc2nnc(-c3ccsc3)o2)C1c1ccc(F)cc1 (centres undefined)	2	-2	10	-4	20	-2
Cc1ccc(C)c(/C=C/C(=O)c2ccccc(=O)c2O)c1	x	x	103*	x	x	99*
O=C(CC1C(=O)NCCN1Cc1c(F)cccc1Cl)NCCCOc1cccnc1 (centres undefined)	0	5	7	2	2	0
C/C(=N\NC(=O)NC1CCCCC1)c1ccco1	15	13	-5	-10	9	-3
c1ccc(-c2nnc(C(c3ccccc3)c3ccccc3)o2)cc1	10	20	-19	0	9	4
CC(C)=CCc1c(O)cc(O)c2c(=O)c3c(CC=C(C)C)c(O)ccc3oc12	-10	34	x	21	19	106*
Cc1[nH]c(C(=O)O)c(C#N)c1C(=O)c1ccccc1	8	5	14	6	4	0
COc1ccccc1NC(=O)Nc1nc(CC(=O)Nc2cc(F)ccc2F)cs1	17	34	-1	12	14	82*
O=C1c2cccc3c([N+](=O)[O-])ccc(c23)C(=O)N1O	-21	46	12	15	11	79*
CS(=O)(=O)Nc1ccc(C2=NN(C(=O)c3ccccc3)C(c3cccs3)C2)cc1 (centres undefined)	34	16	-3	11	11	0
COc1ccc2oc(C(=O)Nc3nc4ccccc4[nH]3)c(C)c2c1	-24	18	30	19	13	78*
Cc1cc(C)c2ccc(NN)nc2c1O	11	12	7	1	14	68*
Cc1cc(C(=O)N2CCCC(C(=O)c3ccc4ccccc4c3)C2)nn1C (centres undefined)	8	2	-8	6	4	-2
Cc1ccc(NC(=S)NCCSc2ccc(Cl)cc2)c(C)c1	31	24	-20	-8	32	-2
Nc1c(Cl)cc(C2=NCCn3c2c2ccc([N+](=O)[O-])cc2[n+]3[O-])cc1Cl	24	0	-23	1	7	68*
CCCCC(=O)NC(=S)NNC(=O)CCc1ccccc1	6	-2	-1	26	12	76*
O=C(CSc1nc2ccccc2o1)Nc1ccccc1N1CCCCCC1	36	19	-15	0	-7	59*
O=C(Nc1cccc(-c2csc(Nc3cccc(C(F)(F)F)c3)n2)c1)c1ccccc1	26	26	63	30	17	93*
Cc1ccc(NC(=O)CCC(=O)c2cccs2)cc1F	-52	-2	-90	0	38	-1
CC1=NOC(=O)/C1=C\c1ccc(-c2ccc(Br)cc2)o1	x	x	105*	x	x	20
